16 compounds from PubChem BioAssay (Tox21) can be followed below.

Molecules are shown by their SMILES. Inconclusive results are not listed. Active and inactive are the calls of the source. Unless noted, calls follow the shape of the dose curve; as a rule, active = well fitted curve in the direction sought with a large enough effect in the repeat runs; inconclusive = weak or mixed curves; inactive = no such curve, though single readings can be large; an effect the other way counts as inactive or inconclusive.

Test [1] is described as follows: qHTS assay to identify small molecule agonists of the vitamin D receptor (VDR) signaling pathway - cell viability counter screen (AID 743224). Also: nearly all actives have a fitted effect of over 50% in size. The procedure, abridged: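 CellTiter-Glo viability readout on VDR-bla cells, measured after 16 h of compound treatment at 37C in the same wells.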
(In general: In qHTS, concentration-response curves come from the screen itself.)

Test [2] in a line: qHTS assay to identify small molecule antagonists of the vitamin D receptor (VDR) signaling pathway - cell viability counter screen (AID 743225). Also: nearly all actives have a fitted effect of over 50% in size. The procedure, abridged:
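Cytotoxicity counter screen read by CellTiter-Glo luminescence (30 min, room temperature) in the same wells as the VDR-bla antagonist readout. HEK 293T VDR-UAS-bla cells had 16 h at 37C with compound and 3 nM (final) 1-alpha,25-dihydroxyvitamin D3, then 2 h with FRET substrate.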

Test [3] in a line: qHTS assay to identify small molecule agonists of the NFkB signaling pathway - cell viability counter screen (AID 1159515; calls by dose curve; also: nearly all actives have a fitted effect of over 55% in size). Summed up:
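Tox21 library compounds were tested for cytotoxicity against NFkB-bla ME-180 cells during a 5 hr exposure at 37 C. CellTiter-Glo luminescence served as the viability read-out.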

Test [4] in a line: qHTS assay to identify small molecule agonists of the endoplasmic reticulum stress response signaling pathway (AID 1159516; active = well fitted activation curve with a large enough effect in the signal ratio in the repeat runs, not every such curve was filed as active; the % refers to the signal ratio). Summed up:
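Fluorescence at 460 and 530 nm (405 nm excitation) reports beta-lactamase from an ER stress response element in HeLa cells treated 5 hr at 37 C.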

Test [5] deals with Nuclear receptor ROR-gamma (Homo sapiens) (UniProt P51449). The test can be described thus: qHTS assay to identify small molecule antagonists of the retinoid-related orphan receptor gamma (ROR-gamma) signaling pathway (AID 1159521; also: nearly all actives have a fitted effect of over 50% in size; also: potency is read from the fitted curve at half-maximal effect). The procedure, abridged:
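Antagonist read-out: drop in luminescence (ONE-Glo) from an RORE-LUC reporter in CHO cells with doxycycline-inducible ROR-gamma; 2 hr compound pretreatment, 1 uM doxycycline, 16 hr incubation at 37 C.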

Test [6] in a line: qHTS assay to identify small molecule agonists of the AP-1 signaling pathway - cell viability counter screen (AID 1159525; calls by dose curve; also: nearly all actives have a fitted effect of over 55% in size). The procedure, abridged: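 Intracellular ATP by Cell Titer Glo luminescence (30 min, RT) in the same ME-180 AP-1-bla wells after the 5 h compound exposure at 37 °C. Normalised to tetra n-octyl ammonium bromide and DMSO controls.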
A short description of test [7]: qHTS assay to identify small molecule agonists of the AP-1 signaling pathway (AID 1159526; calls by dose curve).
A short description of test [8]: qHTS assay to identify small molecule agonists of the RXR signaling pathway - cell viability counter screen (AID 1159529). Also: nearly all actives have a fitted effect of over 50% in size. Summed up: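 CellTiter-Glo luminescence gave viability in the wells also read for beta-lactamase. Cells (RXR-alpha-UAS-bla HEK 293T, 2% charcoal-stripped FBS medium) had 5 hr plating, then 16 hr compound exposure at 37 C; tetraoctyl ammonium bromide served as positive control.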

Test [9] in a line: qHTS assay to identify small molecule antagonists of the retinoid acid receptor (RAR) signaling pathway - cell viability counter screen (AID 1159551). Also: nearly all actives have a fitted effect of over 35% in size. The procedure, abridged:
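In this counter screen, the RARE-luciferase line C3RL4 was exposed for 6 h at 37 C and 5% CO2 to compounds with retinol at 1 uM final. Cellular ATP, read by luminescence, served as the viability measure.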

Test [10] is described as follows: qHTS assay to identify small molecule agonists of the retinoic acid receptor (RAR) signaling pathway (AID 1159553). Also: potency is read from the fitted curve at half-maximal effect. As to conditions: C3RL4 RARE luciferase reporter, agonist, 6 h; activation: at 73.3 µM (top of the series) unless noted. The procedure, abridged: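 In this cell-based screen, 1,000 C3RL4 cells per well were cultured overnight, dosed with test chemicals in DMSO for 6 hr, and assessed for RARE luciferase luminescence.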

Test [11] has as its target Retinoic acid receptor RXR-alpha (Homo sapiens) (UniProt P19793). The test can be described thus: qHTS assay to identify small molecule agonists of the RXR signaling pathway (AID 1159527; calls by dose curve; also: nearly all actives have a fitted effect of over 35% in size). The procedure, abridged: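 Agonist-mode beta-lactamase reporter assay: HEK 293T RXR-alpha-UAS-bla cells treated 16 hr at 37 C with compounds, 9-cis retinoic acid as positive control. LiveBLAzer FRET substrate, 405 nm excitation, 460/530 nm emission.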

Test [12] can be described thus: qHTS assay to identify small molecule antagonists of the retinoic acid receptor (RAR) signaling pathway (AID 1159552; also: nearly all actives have a fitted effect of over 50% in size). The procedure, abridged:
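Luminescent RARE reporter read-out in C3RL4 cells: 6 hr co-treatment at 37 C of test compounds with retinol at 1 uM final. Cells plated overnight beforehand; luciferase reagent incubated 30 min at room temperature before reading.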

The nature of test [13]: qHTS assay to identify small molecule antagonists of the retinoid-related orphan receptor gamma (ROR-gamma) signaling pathway - cell viability counter screen (AID 1159520). Also: nearly all actives have a fitted effect of over 50% in size. The procedure, abridged: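 Cytotoxicity was read from cellular ATP (CellTiter-Glo luminescence) after 16 hr at 37 C with 1 uM doxycycline induction. The inducer was added 2 hr after compound transfer to Tet-on ROR gamma CHO cells.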

Chain of Retinoic acid receptor RXR-alpha (Homo sapiens) (P19793 whole entry, looked up): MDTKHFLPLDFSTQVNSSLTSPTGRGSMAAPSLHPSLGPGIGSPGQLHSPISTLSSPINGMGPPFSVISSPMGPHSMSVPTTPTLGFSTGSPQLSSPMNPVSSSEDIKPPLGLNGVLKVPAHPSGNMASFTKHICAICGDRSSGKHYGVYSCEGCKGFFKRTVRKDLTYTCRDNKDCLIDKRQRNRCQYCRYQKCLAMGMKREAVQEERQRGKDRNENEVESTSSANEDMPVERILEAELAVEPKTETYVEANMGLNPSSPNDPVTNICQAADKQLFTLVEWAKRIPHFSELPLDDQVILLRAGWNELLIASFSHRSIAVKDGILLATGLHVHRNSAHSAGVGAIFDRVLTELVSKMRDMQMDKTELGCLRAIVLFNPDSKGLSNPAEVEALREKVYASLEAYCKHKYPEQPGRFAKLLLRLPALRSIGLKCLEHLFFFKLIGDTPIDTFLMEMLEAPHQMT

As to `CC/C=C\CCCCCO`, the Potency result in test [1], in [2], in [3], in [4], in test [5] and in [6] was “inactive” in each case. The Potency result in test [7], in [8] and in [9] was “inactive” throughout.

Regarding `c1ccc(C(O[C@@H]2CCCN(CCc3ccc4c(c3)OCO4)C2)c2ccccc2)cc1`, the Potency result in test [3], in [4] and in [9] was “inactive” in each case. Moreover, the Potency in test [5] was 61.1 µM (active).

On to `CC1(C)CCC[C@]2(C)[C@H]3CC(=O)O[C@]3(C)CC[C@@H]12`, for which the Potency result in [1], in test [2], in test [3], in test [4], in test [5] and in test [10] was “inactive” in each case.

For `C=CCCC(=O)/C=C/C1C(C)=CCCC1(C)C` (centres undefined), the Potency result in test [1], in test [2], in test [3], in test [4], in [6] and in [7] was “inactive” in each case. In addition, the Potency entry in test [11], in test [9], in [12] and in test [10] was “inactive” throughout.

As to `OC[C@@H](O)[C@@H](O)CO`, the Potency entry in test [1], in test [2], in [3], in [4], in test [5] and in test [6] was “inactive” in each case. For the same compound, the Potency entry in test [7], in test [11], in test [9], in test [12] and in test [10] was “inactive” in each case.

For the compound `O=[N+]([O-])c1ccc(O)cc1C(F)(F)F`, the Potency result in test [3], in test [4], in test [6], in test [7], in test [9] and in [12] was “inactive” in each case. For the same compound, the Potency result in test [10] was “inactive”. For the same compound, the Potency in test [5] is 7.7 µM (active).

Take `CC(C)CCCCCOC(=O)CCS`: the Potency result in [1], in [2], in test [3], in [4], in [13] and in test [7] was “inactive” each time. Besides, the Potency entry in test [9], in test [12] and in test [10] was “inactive” each time.

On to `c1ccc(SSc2ccccc2)cc1`, for which the Potency result in [1], in test [3], in test [4], in test [5], in test [6] and in [9] was “inactive” in each case.

Regarding `C#C[C@]1(OC(C)=O)CC[C@H]2[C@@H]3CCC4=C/C(=N/O)CC[C@@H]4[C@H]3CC[C@@]21CC`, the Potency entry in test [1], in [2], in test [3], in [4], in [13] and in [9] was “inactive” each time. For the same compound, the Potency entry in test [10] was “inactive”.

Turning to `CN(C)CCN1CCN(c2cccc(Cl)c2)C1=O`, the Potency result in test [1], in test [2], in test [3], in test [4], in test [5] and in test [6] was “inactive” in each case. Besides, the Potency result in test [7], in test [8] and in test [9] was “inactive” in each case.

`COc1ccc(-c2coc3cc(O)ccc3c2=O)cc1`: the Potency entry in test [1], in [3], in [4], in test [6], in [7] and in [8] was “inactive” each time. Besides, the Potency result in [9] and in test [12] was “inactive” in each case. In test [10], the Potency is 486 nM (active).

Turning to `Clc1sc(Cl)c(Cl)c1Cl`, the Potency result in test [2], in test [3], in test [4], in test [5], in test [6] and in test [7] was “inactive” each time. For the same compound, the Potency entry in [11], in [8] and in [9] was “inactive” each time.

As to `OC[C@H]1O[C@H](O[C@H]2O[C@H](CO)[C@@H](O)[C@H](O)[C@H]2O)[C@H](O)[C@@H](O)[C@@H]1O`, the Potency entry in test [1], in test [3], in test [4], in test [5], in [6] and in test [7] was “inactive” each time. Moreover, the Potency result in [8], in [9] and in test [10] was “inactive” in each case.

In the case of `CCCC(=O)OC(C)(C)Cc1ccccc1`, the Potency entry in test [1], in test [3], in test [4], in test [5], in test [6] and in test [7] was “inactive” each time. Besides, the Potency entry in [11], in test [8], in test [9], in [12] and in test [10] was “inactive” in each case.

On to `[Cl][Pt-2]([Cl])([Cl])[Cl]`, for which the Potency result in test [3], in [4], in test [5], in test [6], in test [9] and in test [10] was “inactive” throughout.

With `Clc1ccnc(Cl)n1`, the Potency entry in test [1], in [2], in [3], in test [4], in test [5] and in test [6] was “inactive” throughout. Further, the Potency result in test [7], in test [11], in [8], in test [9] and in test [12] was “inactive” in each case.
